# ± gives the standard deviation of the averaged measurements. The full data set covers some 5,400 targets. This sample favours those with the largest changes.
# Compound: Nc1nc2c(ncn2[C@@H]2O[C@H](COP(=O)(O)OP(=O)(O)OP(=O)(O)O)[C@@H](O)[C@H]2O)c(=O)[nH]1 [guanosine triphosphate]
# Experiment: NP40-soluble protein abundance relative to vehicle (solubility fold change) (ratio); higher = more soluble protein in presence of GTP
# In short: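 Eight concentrations, 0.1 to 10 mM, were tested on Jurkat crude lysate for 10 min at room temperature and then 3 min at 37 °C, in three independent experiments. The lysate was solubilised with 0.8% NP40 and benzonase, ultracentrifuged, and the supernatant TMT-labelled for LC-MS/MS. Each value is the fold change against the detergent-processed vehicle in its own replicate, from vsn-normalised intensities.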
# Sequence of UniProt Q9NYL4 (Q9NYL4 whole entry, one chain of several): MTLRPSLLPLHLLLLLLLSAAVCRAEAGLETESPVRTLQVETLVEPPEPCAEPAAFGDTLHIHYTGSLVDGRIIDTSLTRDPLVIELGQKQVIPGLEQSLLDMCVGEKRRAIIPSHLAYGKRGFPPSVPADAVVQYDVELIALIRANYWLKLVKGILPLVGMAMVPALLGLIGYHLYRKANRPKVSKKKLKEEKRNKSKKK
# Sequence of UniProt P20936 (P20936 whole entry, one chain of several): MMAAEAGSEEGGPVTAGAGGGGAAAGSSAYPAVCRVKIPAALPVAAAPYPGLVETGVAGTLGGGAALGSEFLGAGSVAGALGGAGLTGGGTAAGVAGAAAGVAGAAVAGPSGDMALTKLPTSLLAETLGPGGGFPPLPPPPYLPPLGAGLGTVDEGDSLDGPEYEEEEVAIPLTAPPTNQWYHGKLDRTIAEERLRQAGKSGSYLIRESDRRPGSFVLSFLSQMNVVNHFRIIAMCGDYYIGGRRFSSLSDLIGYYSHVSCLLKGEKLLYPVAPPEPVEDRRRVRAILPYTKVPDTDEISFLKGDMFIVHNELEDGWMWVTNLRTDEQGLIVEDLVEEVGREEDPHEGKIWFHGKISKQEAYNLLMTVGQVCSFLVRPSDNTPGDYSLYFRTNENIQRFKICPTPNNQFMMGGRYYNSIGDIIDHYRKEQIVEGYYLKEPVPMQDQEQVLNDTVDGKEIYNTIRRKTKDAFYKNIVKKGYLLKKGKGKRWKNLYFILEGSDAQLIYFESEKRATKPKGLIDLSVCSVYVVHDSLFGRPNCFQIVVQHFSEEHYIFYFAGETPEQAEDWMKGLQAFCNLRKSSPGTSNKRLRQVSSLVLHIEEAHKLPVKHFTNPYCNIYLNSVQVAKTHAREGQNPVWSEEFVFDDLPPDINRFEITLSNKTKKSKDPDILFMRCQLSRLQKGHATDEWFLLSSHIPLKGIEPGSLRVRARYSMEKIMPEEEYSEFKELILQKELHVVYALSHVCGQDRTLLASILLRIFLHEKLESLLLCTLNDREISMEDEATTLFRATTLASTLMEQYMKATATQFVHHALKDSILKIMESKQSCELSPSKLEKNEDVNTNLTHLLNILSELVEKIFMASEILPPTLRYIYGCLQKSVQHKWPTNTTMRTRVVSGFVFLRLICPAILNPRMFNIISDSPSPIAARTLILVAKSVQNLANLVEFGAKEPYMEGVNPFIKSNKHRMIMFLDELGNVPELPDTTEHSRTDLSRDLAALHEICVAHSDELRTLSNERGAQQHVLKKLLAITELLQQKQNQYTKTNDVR
# Sequence of UniProt Q99501 (Q99501 whole entry, one chain of several): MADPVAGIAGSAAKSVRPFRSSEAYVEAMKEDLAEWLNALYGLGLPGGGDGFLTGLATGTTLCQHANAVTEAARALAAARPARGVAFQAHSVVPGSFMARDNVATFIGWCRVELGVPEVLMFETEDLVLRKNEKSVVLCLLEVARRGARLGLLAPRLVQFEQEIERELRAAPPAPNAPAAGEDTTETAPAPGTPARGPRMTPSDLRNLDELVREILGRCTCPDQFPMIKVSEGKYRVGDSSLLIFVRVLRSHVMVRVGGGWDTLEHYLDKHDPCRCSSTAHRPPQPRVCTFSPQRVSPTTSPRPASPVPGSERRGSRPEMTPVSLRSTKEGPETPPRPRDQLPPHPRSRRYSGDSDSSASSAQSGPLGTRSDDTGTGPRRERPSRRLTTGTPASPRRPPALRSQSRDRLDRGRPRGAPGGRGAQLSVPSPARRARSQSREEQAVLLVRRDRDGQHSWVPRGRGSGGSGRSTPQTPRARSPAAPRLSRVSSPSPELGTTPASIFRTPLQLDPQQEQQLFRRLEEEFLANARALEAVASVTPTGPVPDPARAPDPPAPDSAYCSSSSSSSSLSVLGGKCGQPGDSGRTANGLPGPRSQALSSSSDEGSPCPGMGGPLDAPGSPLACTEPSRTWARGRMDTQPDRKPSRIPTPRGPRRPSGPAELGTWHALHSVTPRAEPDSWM
# Sequence of UniProt Q9Y2Q3 (Q9Y2Q3 whole entry, one chain of several): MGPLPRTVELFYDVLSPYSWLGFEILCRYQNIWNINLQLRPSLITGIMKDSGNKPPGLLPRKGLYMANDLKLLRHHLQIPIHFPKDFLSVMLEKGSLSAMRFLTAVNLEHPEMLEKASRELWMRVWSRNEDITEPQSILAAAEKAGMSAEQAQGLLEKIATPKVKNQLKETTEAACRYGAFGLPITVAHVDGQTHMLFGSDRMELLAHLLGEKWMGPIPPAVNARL
# Sequence of UniProt Q03013 (Q03013 whole entry, one chain of several): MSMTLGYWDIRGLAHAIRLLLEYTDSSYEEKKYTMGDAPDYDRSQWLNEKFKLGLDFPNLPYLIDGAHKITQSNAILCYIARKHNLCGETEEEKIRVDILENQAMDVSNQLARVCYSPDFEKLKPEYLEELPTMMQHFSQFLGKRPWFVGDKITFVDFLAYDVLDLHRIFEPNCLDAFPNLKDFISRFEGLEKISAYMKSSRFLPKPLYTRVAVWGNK
# Sequence of UniProt Q8N128 (Q8N128 whole entry, one chain of several): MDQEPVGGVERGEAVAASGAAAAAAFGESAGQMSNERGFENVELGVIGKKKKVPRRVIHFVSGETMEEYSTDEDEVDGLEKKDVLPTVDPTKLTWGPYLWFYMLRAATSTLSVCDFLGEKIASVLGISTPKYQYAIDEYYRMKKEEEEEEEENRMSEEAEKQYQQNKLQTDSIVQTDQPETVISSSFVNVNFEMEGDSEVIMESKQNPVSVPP
# Sequence of UniProt Q96EK7 (Q96EK7 whole entry, one chain of several): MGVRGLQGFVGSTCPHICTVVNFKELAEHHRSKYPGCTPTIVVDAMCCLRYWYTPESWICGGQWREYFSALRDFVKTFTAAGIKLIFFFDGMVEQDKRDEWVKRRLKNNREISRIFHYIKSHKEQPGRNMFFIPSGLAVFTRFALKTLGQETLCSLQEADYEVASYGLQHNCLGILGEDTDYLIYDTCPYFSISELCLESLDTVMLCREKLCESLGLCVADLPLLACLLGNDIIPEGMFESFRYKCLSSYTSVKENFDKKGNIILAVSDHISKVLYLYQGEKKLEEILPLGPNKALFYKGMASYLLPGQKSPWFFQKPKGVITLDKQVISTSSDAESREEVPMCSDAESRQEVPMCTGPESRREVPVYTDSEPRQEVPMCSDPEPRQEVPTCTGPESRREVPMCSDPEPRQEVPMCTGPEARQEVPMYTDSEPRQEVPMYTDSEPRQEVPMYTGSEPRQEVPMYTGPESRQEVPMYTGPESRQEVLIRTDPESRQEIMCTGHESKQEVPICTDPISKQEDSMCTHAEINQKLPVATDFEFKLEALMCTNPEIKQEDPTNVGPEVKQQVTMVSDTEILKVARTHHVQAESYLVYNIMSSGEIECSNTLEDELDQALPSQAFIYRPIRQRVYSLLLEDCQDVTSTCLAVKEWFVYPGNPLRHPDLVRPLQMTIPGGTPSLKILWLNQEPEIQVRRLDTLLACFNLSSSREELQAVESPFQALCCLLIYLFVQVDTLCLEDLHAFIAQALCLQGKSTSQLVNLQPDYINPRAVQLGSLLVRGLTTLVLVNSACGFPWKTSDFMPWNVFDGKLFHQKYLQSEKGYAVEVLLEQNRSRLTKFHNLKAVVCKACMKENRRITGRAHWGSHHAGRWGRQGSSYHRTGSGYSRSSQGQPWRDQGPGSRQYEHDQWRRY
# Sequence of UniProt P05161 (P05161 whole entry, one chain of several): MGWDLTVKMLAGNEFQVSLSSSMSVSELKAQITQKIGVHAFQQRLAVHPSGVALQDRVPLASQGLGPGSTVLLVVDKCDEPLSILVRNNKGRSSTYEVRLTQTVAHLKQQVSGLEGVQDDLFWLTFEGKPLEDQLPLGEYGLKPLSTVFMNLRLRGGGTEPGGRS
# Sequence of UniProt P07766 (P07766 whole entry, one chain of several): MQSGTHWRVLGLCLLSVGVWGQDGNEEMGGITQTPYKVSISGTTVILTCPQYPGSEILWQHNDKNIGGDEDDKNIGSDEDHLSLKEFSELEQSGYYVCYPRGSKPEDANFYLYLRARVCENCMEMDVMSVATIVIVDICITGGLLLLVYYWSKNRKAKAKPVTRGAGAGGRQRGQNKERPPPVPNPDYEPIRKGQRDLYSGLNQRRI
# Sequence of UniProt P17480 (P17480 whole entry, one chain of several): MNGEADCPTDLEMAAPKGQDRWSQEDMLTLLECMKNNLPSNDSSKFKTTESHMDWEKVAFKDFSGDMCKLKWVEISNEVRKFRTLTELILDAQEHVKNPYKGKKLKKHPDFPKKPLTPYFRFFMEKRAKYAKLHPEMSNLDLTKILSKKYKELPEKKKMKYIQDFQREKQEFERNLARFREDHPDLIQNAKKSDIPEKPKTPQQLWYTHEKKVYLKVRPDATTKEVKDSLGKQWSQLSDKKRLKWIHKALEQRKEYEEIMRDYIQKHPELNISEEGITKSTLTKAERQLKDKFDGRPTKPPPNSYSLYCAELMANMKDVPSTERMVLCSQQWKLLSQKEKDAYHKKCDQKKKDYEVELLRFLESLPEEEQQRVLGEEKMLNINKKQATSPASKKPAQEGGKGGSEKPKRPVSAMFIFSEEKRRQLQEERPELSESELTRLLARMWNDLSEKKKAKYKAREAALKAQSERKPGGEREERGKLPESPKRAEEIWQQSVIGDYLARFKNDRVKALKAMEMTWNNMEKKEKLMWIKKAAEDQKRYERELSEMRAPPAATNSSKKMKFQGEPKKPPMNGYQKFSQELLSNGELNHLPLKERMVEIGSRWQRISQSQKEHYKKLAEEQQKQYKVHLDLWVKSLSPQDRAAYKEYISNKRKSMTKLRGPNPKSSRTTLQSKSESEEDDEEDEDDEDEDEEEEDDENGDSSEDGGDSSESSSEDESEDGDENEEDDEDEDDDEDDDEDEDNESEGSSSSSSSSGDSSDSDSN
# Sequence of UniProt P09234 (P09234 whole entry, one chain of several): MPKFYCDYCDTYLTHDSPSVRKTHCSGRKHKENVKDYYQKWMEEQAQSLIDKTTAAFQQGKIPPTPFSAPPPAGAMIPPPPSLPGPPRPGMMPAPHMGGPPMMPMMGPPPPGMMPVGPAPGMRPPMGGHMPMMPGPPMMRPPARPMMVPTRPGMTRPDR
Target,NP40-soluble protein abundance (concentration: 0.1mM),NP40-soluble protein abundance (concentration: 0.5mM),NP40-soluble protein abundance (concentration: 1mM),NP40-soluble protein abundance (concentration: 2mM),NP40-soluble protein abundance (concentration: 4mM),NP40-soluble protein abundance (concentration: 6mM),NP40-soluble protein abundance (concentration: 8mM),NP40-soluble protein abundance (concentration: 10mM)
A0A0A0MR85|Q03013 (UniProt Q03013),1.08 ± 0.068,1.07 ± 0.067,1.04 ± 0.078,1.03 ± 0.14,0.929 ± 0.058,0.985 ± 0.071,1 ± 0.11,0.989 ± 0.14
A8MQ02|J3KN01|P55196|P55196-3|P55196-5 (UniProt P55196),1.15 ± 0.16,0.987 ± 0.079,1 ± 0.038,1.05 ± 0.14,1.18 ± 0.34,1.18 ± 0.21,1.16 ± 0.14,1.13 ± 0.078
E9PSH8|P07766 (UniProt P07766),0.955 ± 0.049,0.991 ± 0.076,0.986 ± 0.071,0.958 ± 0.085,0.962 ± 0.082,0.96 ± 0.082,0.978 ± 0.068,0.983 ± 0.11
D6RAN8|H7C5U8|Q9P0M9 (UniProt Q9P0M9),1.09 ± 0.38,1.2 ± 0.5,1.53 ± 0.78,1.81 ± 0.82,1.91 ± 0.83,1.72 ± 0.79,1.64 ± 0.79,1.58 ± 0.84
A0A0A0MRR7|P09234 (UniProt P09234),1.06 ± 0.017,1.19 ± 0.068,1.25 ± 0.068,1.36 ± 0.052,1.33 ± 0.11,1.56 ± 0.097,1.71 ± 0.2,1.82 ± 0.24
F2Z2Y4|O00764|O00764-2 (UniProt O00764),1 ± 0.072,1.01 ± 0.09,0.942 ± 0.055,0.918 ± 0.095,0.905 ± 0.071,0.91 ± 0.08,0.88 ± 0.063,0.868 ± 0.086
E9PHG5|Q6UW02|Q6UW02-2 (UniProt Q6UW02),1.1 ± 0.21,1.04 ± 0.17,1.01 ± 0.075,1.04 ± 0.061,0.955 ± 0.16,0.984 ± 0.14,0.882 ± 0.25,0.884 ± 0.14
A0A087WY71|Q96CW1|Q96CW1-2 (UniProt Q96CW1),1.09 ± 0.11,1.12 ± 0.17,0.947 ± 0.078,1.04 ± 0.16,1.04 ± 0.14,1.03 ± 0.13,0.941 ± 0.023,0.95 ± 0.09
A0A0A6YYH1|H0YLI7|P59780|Q7Z6K5-2 (UniProt Q7Z6K5+P59780+H0YLI7),1.04 ± 0.012,1.07 ± 0.045,1.06 ± 0.099,1.03 ± 0.044,0.986 ± 0.04,1.01 ± 0.076,0.989 ± 0.017,0.992 ± 0.049
A0A087WTT6|P62273|P62273-2 (UniProt P62273),0.92 ± 0.14,0.977 ± 0.14,1.16 ± 0.29,1.1 ± 0.19,0.953 ± 0.29,0.957 ± 0.27,0.663 ± 0.15,0.939 ± 0.29
F5GY05 (UniProt Q96EK7),1.06 ± 0.034,1 ± 0.11,1.01 ± 0.036,1.06 ± 0.083,1 ± 0.047,0.99 ± 0.042,1.05 ± 0.083,1.05 ± 0.13
A0A096LNZ9|A0A096LPJ4|P05161 (UniProt P05161),0.9514 ± 0.0057,0.961 ± 0.023,0.899 ± 0.019,0.888 ± 0.02,0.869 ± 0.026,0.885 ± 0.035,0.83 ± 0.034,0.836 ± 0.034
A0A087WU64|A6NMQ1|P09884 (UniProt P09884),1.06 ± 0.025,1.07 ± 0.035,1.01 ± 0.047,1.02 ± 0.057,1.01 ± 0.033,0.994 ± 0.028,1.01 ± 0.051,0.973 ± 0.029
A0A0A0MTB8|Q8NI36 (UniProt Q8NI36),1.1 ± 0.013,1.18 ± 0.047,1.2 ± 0.064,1.55 ± 0.056,2 ± 0.13,2.39 ± 0.2,2.33 ± 0.13,2.39 ± 0.3
G3V583|Q8N128|Q8N128-2 (UniProt Q8N128),0.912 ± 0.089,0.928 ± 0.084,0.869 ± 0.13,0.94 ± 0.16,0.887 ± 0.16,0.861 ± 0.14,0.87 ± 0.1,0.902 ± 0.14
A6NFX8|Q9UKK9 (UniProt Q9UKK9),1.05 ± 0.036,1.04 ± 0.07,0.987 ± 0.036,0.994 ± 0.079,0.968 ± 0.046,0.942 ± 0.052,0.93 ± 0.018,0.93 ± 0.01
A0A087WWH3|Q9NZM4|Q9NZM4-2 (UniProt Q9NZM4),1.06 ± 0.018,0.989 ± 0.1,1.16 ± 0.19,1.22 ± 0.1,1.22 ± 0.15,1.13 ± 0.33,1.2 ± 0.44,1.33 ± 0.38
E9PKP7|E9PLT2|P17480|P17480-2 (UniProt P17480),1.02 ± 0.025,1 ± 0.036,1.08 ± 0.025,1.2 ± 0.079,1.31 ± 0.074,1.45 ± 0.066,1.5 ± 0.053,1.87 ± 0.13
E9PGC0|P20936|P20936-2|P20936-4 (UniProt P20936),1.05 ± 0.069,1.04 ± 0.091,1.02 ± 0.11,0.997 ± 0.072,0.909 ± 0.027,0.931 ± 0.032,0.961 ± 0.048,0.899 ± 0.031
F5H269|Q9Y485 (UniProt Q9Y485),0.991 ± 0.013,1.11 ± 0.081,1.05 ± 0.096,1.01 ± 0.087,1.04 ± 0.09,1.06 ± 0.088,1.12 ± 0.15,1.11 ± 0.11
A0A087WYN9|Q7Z478 (UniProt Q7Z478),1.34 ± 0.086,1.69 ± 0.26,1.66 ± 0.28,1.77 ± 0.29,1.8 ± 0.23,1.84 ± 0.27,1.86 ± 0.27,1.86 ± 0.19
E9PFN5|Q9Y2Q3 (UniProt Q9Y2Q3),0.922 ± 0.042,0.934 ± 0.038,0.895 ± 0.036,0.906 ± 0.043,0.887 ± 0.042,0.888 ± 0.031,0.829 ± 0.082,0.86 ± 0.079
F8VU90|Q9NYL4|Q9NYL4-2 (UniProt Q9NYL4),0.972 ± 0.06,0.968 ± 0.052,1.04 ± 0.018,1.03 ± 0.065,1.05 ± 0.033,0.996 ± 0.078,0.922 ± 0.041,0.995 ± 0.065
A0A087X1B9|P02792 (UniProt P02792),1.09 ± 0.16,1.03 ± 0.21,1.44 ± 0.11,1.55 ± 0.054,1.64 ± 0.14,1.465 ± 0.0048,1.43 ± 0.17,1.68 ± 0.12
B0QY89|Q9Y262|Q9Y262-2 (UniProt Q9Y262),1.08 ± 0.062,1.09 ± 0.09,1.06 ± 0.1,1.17 ± 0.19,1.33 ± 0.28,1.47 ± 0.34,1.57 ± 0.29,1.75 ± 0.35
A0A5E8|Q99501|C9JFI0 (UniProt Q99501),1.12 ± 0.09,1.17 ± 0.18,1.21 ± 0.1,1.3 ± 0.15,1.3 ± 0.086,1.37 ± 0.075,1.46 ± 0.035,1.38 ± 0.078
